The values that follow come from PubChem BioAssay.

The nature of experiment [1]: E. coli DRC41 culture turbidity changes, primary screen, E. coli filamentation inducer project, strain DRC41, OD650, 48 h (AID 1152).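 Note: E. coli MC1000 strain DRC41 lacking acrAB efflux pump and sulA.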 Conditions: E. coli DRC41 (acrAB sulA), higher = more signal, called active from +8 up or from −8 down.
Experiment [2] can be described thus: small-molecule binders of probe aLefty1, primary screen, biochemical, small-molecule microarray, 635/667 nm fluorescence (AID 1153).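 Note: score merges spot fluorescence with signal-to-noise ratio from the scanned slide images.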 The settings on record: higher = more signal.
Experiment [3] can be described thus: PSAC antagonists in infected red cells, primary screen, cell-based, P. falciparum Indochina, OD700, 1 h (AID 1154). Conditions: P. falciparum Indochina infected RBC osmotic lysis, higher = more signal, called active from +8 up or from −8 down.
Experiment [4] is described as follows: PSAC antagonists in infected red cells, primary screen, cell-based, P. falciparum Indochina, OD700, 2 h (AID 1155).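 Note: lysis reports solute entry through the parasite surface anion channel PSAC; channel blockers reduce lysis of infected cells.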 Conditions: P. falciparum Indochina infected erythrocytes, osmotic lysis OD700; higher = more signal, called active from +8 up or from −8 down.
The nature of experiment [5]: osmotic lysis modulators in infected erythrocytes, primary screen, PSAC antagonist project, cell-based, P. falciparum Indochina, OD700, 3 h (AID 1156). The settings on record: higher = more signal, called active from +8 up or from −8 down.
Experiment [6] in a line: PSAC antagonists in infected red cells, primary screen, cell-based, P. falciparum Indochina, OD700, 18 h (AID 1157). Conditions: P. falciparum Indochina infected erythrocytes, osmotic lysis OD700, 18 h; higher = more signal, called active from +8 up or from −8 down.
The nature of experiment [7]: modulators of S6 phosphorylation in cells, primary screen, cell-based, A549, cytoblot, luminescence, serum-stimulated (AID 1158).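 Note: serum-stimulated A549 lung adenocarcinoma cells; signal is phosphorylated S6 detected by cytoblot immunostaining with HRP secondary.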 Conditions: A549 phospho-S6 cytoblot, 5 h, higher = more signal.
For experiment [8], the target named is NADPH oxidase 2 (Homo sapiens) (UniProt P04839). The experiment is described as follows: NOX2-dependent H2O2 signal modulators, primary screen, NOX inhibitor project, cell-based, HEK293-NOX2, PMA-stimulated, Amplex Red fluorescence (AID 1159). Note: test concentration not given here. Conditions: 45 min, higher = more signal, called active from +8 up or from −8 down.
Sequence of NADPH oxidase 2 (Homo sapiens) (P04839 whole entry, looked up): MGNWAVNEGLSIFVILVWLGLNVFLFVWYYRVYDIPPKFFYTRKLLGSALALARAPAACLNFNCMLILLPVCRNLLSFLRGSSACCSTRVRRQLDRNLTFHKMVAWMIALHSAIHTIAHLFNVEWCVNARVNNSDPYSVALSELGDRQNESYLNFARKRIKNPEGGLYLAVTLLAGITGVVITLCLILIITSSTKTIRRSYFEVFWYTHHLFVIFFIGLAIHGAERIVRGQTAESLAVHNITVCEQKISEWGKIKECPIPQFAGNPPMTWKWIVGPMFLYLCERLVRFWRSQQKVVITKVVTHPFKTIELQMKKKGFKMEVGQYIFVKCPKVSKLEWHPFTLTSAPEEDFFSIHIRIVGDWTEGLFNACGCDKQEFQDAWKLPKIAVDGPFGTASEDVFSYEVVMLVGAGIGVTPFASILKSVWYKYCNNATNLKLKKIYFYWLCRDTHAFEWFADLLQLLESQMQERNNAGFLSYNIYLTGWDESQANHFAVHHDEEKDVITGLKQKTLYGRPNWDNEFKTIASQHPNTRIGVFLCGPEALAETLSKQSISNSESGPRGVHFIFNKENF
Experiment [9] concerns the target NADPH oxidase 4 (Homo sapiens) (UniProt Q9NPH5). The experiment is described as follows: NOX4-dependent H2O2 signal modulators, primary screen, NOX inhibitor project, cell-based, HEK293-NOX4, tetracycline-induced, Amplex Red fluorescence (AID 1160). Conditions: 45 min, higher = more signal, called active from +8 up or from −8 down.
Experiment [10] deals with NADPH oxidase 5 (Homo sapiens) (UniProt Q96PH1). The experiment is described as follows: NOX5-dependent H2O2 signal modulators, primary screen, NOX inhibitor project, cell-based, HEK293-NOX5, Amplex Red fluorescence (AID 1161). The settings on record: HEK293-NOX5, ionomycin, 45 min, higher = more signal.
Sequence of NADPH oxidase 5 (Homo sapiens) (Q96PH1 whole entry, looked up): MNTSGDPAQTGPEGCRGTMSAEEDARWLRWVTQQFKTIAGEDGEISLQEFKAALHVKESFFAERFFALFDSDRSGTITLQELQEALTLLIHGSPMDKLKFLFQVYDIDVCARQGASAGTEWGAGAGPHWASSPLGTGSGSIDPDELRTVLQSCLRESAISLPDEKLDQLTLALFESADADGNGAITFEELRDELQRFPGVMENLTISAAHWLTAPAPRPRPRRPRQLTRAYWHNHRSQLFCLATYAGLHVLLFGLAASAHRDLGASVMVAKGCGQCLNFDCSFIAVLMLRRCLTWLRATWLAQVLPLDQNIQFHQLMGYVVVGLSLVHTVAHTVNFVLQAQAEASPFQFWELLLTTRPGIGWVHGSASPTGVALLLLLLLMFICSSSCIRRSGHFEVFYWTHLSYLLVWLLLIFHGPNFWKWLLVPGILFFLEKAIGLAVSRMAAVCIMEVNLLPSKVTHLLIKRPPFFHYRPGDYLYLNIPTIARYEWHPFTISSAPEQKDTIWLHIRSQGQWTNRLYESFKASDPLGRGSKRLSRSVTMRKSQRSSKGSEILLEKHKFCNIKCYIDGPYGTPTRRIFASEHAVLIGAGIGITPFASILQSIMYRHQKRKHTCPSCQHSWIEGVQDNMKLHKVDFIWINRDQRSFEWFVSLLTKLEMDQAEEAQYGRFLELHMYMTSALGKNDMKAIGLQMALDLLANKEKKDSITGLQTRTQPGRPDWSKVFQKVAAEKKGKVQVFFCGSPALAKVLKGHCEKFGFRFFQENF
Experiment [11] can be described thus: A549 cell viability effects, profiling panel, calcein-AM fluorescence, 48 h, basal (AID 1162). Note: test concentration not given here. Conditions: higher = more signal.
Experiment [12] is described as follows: adipocyte viability effects, profiling panel, cell-based, 3T3-L1 adipocytes, calcein-AM fluorescence, 48 h, basal (AID 1163). Note: test concentration not given here. Conditions: 3T3-L1 adipocytes viability, higher = more signal.
The nature of experiment [13]: HepG2 cell viability effects, profiling panel, calcein-AM fluorescence, 48 h, basal (AID 1164). Note: test concentration not given here. Conditions: higher = more signal.
The nature of experiment [14]: MM1S cell viability effects, profiling panel, calcein-AM fluorescence, 48 h, basal (AID 1165).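 Note: viability of MM1S multiple myeloma cells under basal unstimulated conditions; test concentration not given here.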 Conditions: higher = more signal.
The nature of experiment [15]: basal RPMI8226 viability, no added stimulus, profiling panel, cell-based, calcein-AM fluorescence, 48 h, PK04 Diversity Set (AID 1166).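 Note: cells grown under basal conditions without added stimulus; test concentration not given here.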 The settings on record: RPMI8226 myeloma viability, higher = more signal.
Experiment [16] is described as follows: basal HepG2 mitochondrial membrane potential changes, profiling panel, cell-based, JC-1 fluorescence, 24 h, 100 nL compound (AID 1167). Note: test concentration not given here. Conditions: higher = more signal.
Experiment [17] can be described thus: basal 3T3-L1 adipocyte mitochondrial potential changes, profiling panel, cell-based, JC-1 fluorescence, 3T3-L1 adipocytes, 24 h, 100 nL compound (AID 1168). Note: test concentration not given here. Conditions: JC-1 mitochondrial fluorescence, higher = more signal, called active from +8 up or from −8 down.
Experiment [18] is described as follows: basal RPMI8226 mitochondrial membrane potential changes, profiling panel, cell-based, JC-1 fluorescence, 24 h, 100 nL compound (AID 1169). Note: test concentration not given here. Conditions: RPMI8226 myeloma, JC-1 mitochondrial potential fluorescence, higher = more signal.
The nature of experiment [19]: basal MM1S mitochondrial membrane potential changes, profiling panel, cell-based, JC-1 fluorescence, 24 h, 100 nL compound (AID 1170). Note: test concentration not given here. The settings on record: higher = more signal.
A short description of experiment [20]: A549 lung cancer cell viability effects, profiling panel, resazurin fluorescence, 24 h, PK04 Diversity Set (AID 1171). Note: test concentration not given here. The settings on record: higher = more signal, called active from +8 up or from −8 down. On the technique in general: Alamar Blue is a resazurin reagent that responds to reducing activity.

Activity calls are given as the source filed them.

Sequence of NADPH oxidase 4 (Homo sapiens) (Q9NPH5 whole entry, looked up): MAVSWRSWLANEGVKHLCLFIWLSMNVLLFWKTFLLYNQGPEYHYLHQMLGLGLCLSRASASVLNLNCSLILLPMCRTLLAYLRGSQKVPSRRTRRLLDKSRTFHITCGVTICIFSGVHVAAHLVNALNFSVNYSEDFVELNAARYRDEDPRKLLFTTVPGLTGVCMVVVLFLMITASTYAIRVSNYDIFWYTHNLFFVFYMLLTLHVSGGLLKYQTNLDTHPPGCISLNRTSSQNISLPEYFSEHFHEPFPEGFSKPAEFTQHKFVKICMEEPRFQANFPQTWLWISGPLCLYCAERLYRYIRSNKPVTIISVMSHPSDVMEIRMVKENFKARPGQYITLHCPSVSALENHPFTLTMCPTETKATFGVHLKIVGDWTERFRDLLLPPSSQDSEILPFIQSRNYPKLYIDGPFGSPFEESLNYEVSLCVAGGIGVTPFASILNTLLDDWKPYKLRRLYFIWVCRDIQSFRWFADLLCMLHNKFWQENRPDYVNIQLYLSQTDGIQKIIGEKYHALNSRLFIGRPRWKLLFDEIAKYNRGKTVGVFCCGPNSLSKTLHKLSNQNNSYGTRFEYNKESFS

For `NC(=O)NCC#Cc1ccc2c(c1)[C@]1(C(=O)N2)[C@H](c2ccc(OCCO)cc2)N2[C@H](c3ccccc3)[C@H](c3ccccc3)OC(=O)[C@H]2[C@@H]1C(=O)NC[C@H](O)c1ccccc1`, the z-score was 2.63 (inactive) in [1]; 1.06 (inactive) in experiment [3]; -0.573 (inactive) in [4]; -0.88 (inactive) in experiment [5]; -1.81 (inactive) in [6]; 0.713 in experiment [7]. The z-score in [8] was 2 (inactive); in experiment [9], 0.314 (inactive); in experiment [10], 0.742; in [11], 0.192; in experiment [12], 0.326; in [13] it was 0.013. Moreover, the z-score in experiment [14] was 0.405; in [15] it was 0.847; in experiment [16], -1.4; in experiment [17], -0.0754 (inactive); in experiment [18], -0.538; in experiment [19], 0.207. Also, in experiment [20], the z-score is 0.401 (inactive). Moreover, the composite z-score in experiment [2] was found to be 0.0183.
Consider `C=C(CCCC)C(=O)CC[C@@H](OC(=O)c1ccccc1-c1ccccc1C(=O)O)c1ccccc1OCCO`, for which the z-score in experiment [1] was 0.414 (inactive); in experiment [3], 6.1 (inactive); in experiment [4] it was 0.148 (inactive); in [5], -0.138 (inactive); in experiment [6] it was -1.14 (inactive); in experiment [7], 0.332. For the same compound, the z-score in experiment [8] is 1.78 (inactive); in experiment [9] it was 0.0357 (inactive); in [10], -1.39; in experiment [11] it was 1.54; in [12], 2.03; in experiment [13], -0.29. For the same compound, the z-score is -3.39 in experiment [14]; -3.95 in [15]; -0.688 in experiment [16]; 0.306 (inactive) in experiment [17]; -0.67 in experiment [18]; -0.203 in experiment [19]. Moreover, the z-score in [20] was 0.573 (inactive). For the same compound, the composite z-score in [2] is -0.0003.
As for `COCCOC(=O)N1C(=O)[C@@]2(c3ccccc31)[C@H](C(=O)N1CCN(c3ncccn3)CC1)[C@H]1C(=O)O[C@H](c3ccccc3)[C@H](c3ccccc3)N1[C@@H]2c1ccccc1OCCO`, the z-score is 2.86 (inactive) in experiment [1]; 10 (active) in experiment [3]; 1.18 (inactive) in experiment [4]; -0.427 (inactive) in experiment [5]; 0.0951 (inactive) in [6]; 1.89 in experiment [7]. In addition, the z-score was 0.89 (inactive) in experiment [8]; 1.09 (inactive) in experiment [9]; 0.791 in experiment [10]; 1.14 in experiment [11]; 0.549 in experiment [12]; -0.0577 in experiment [13]. Besides, the z-score in [14] was 0.0079; in experiment [15] it was -0.203; in experiment [16], -0.195; in experiment [17], 0.204 (inactive); in [18], -0.248; in [19], -0.742. Also, the z-score in experiment [20] is -0.166 (inactive). Also, the composite z-score in [2] was 0.867.
For the compound `CCOC(=O)C1=C[C@@H](C(C)(C)C)N(S(=O)(=O)c2ccc(C)cc2)[C@H]1c1ccc(C#N)cc1`, the z-score in experiment [1] was -1.02 (inactive); in [3] it was 3.01 (inactive); in [4], 1.33 (inactive); in [5], -0.217 (inactive); in [6], 0.905 (inactive); in experiment [7] it was -0.561. Further, the z-score in experiment [8] was -0.642 (inactive); in experiment [9] it was -0.508 (inactive); in [10], 1.11; in experiment [11] it was -0.368; in experiment [12], -0.316; in experiment [13] it was -1.12. In addition, the z-score in [14] was -2.79; in [15] it was -2.17; in experiment [16] it was 1.63; in experiment [17] it was -0.398 (inactive); in [18] it was -0.372; in experiment [19], -0.555. For the same compound, the z-score in experiment [20] was 1.69 (inactive). In [2], this compound gave a composite z-score of 0.337.
